# An excerpt weighted towards active compounds, which were near 12% of everything screened.
# Pf growth 96h – Primary qHTS for delayed death inhibitors of the malarial parasite plastid, 96 hour incubation; AID 504834, 2011; 320,000 compounds, 6.9% hits; P. falciparum luciferase reporter growth, 96 h; Potency, µM (series often up to 28.7 µM), inactives show top-dose activity change, negative = inhibition, actives largely listed as inhibitors; note: % is set by controls: 0 for no effect and ±100 for the full control effect
#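 Infected RBCs, 2% Hct / 0.05% parasitemia final; luciferase-reporter P. falciparum; cpd 96 h, 37 C, 5% CO2; luciferase detection reagent; luminescence.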
# NS1 inh – qHTS Assay for Inhibitors of Influenza NS1 Protein Function | Potency, µM (top dose mostly 46.1 µM), inactives show at the highest dose activity, positive = more growth | 270,000 compounds, 0.4% hits | AID 2326, 2010; calls by dose curve; note: actives are rising curves; nearly all actives have a fitted effect of over 50% in size
#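 A cell-based growth assay was used: compounds that relieve NS1-induced slow growth of budding yeast raise OD600. Assay medium was yeast nitrogen base with ammonium sulphate and -URA supplement, pH 6.0, with 2% galactose.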
# Pf growth 48h – Primary qHTS for delayed death inhibitors of the malarial parasite plastid, 48 hour incubation. Potency, µM (highest dose often 28.7 µM), for inactives: at the highest dose activity change, negative = inhibition, actives largely listed as inhibitors. AID 504832, 2011. 310,000 compounds, 5.9% hits. P. falciparum luciferase growth in erythrocytes, 48 h; note: % is set by controls: 0 for no effect and ±100 for the full control effect
#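 Read-out is firefly luciferase luminescence from an integrated reporter in P. falciparum, so falling signal marks reduced parasite growth. Infected erythrocytes were at 2% hematocrit and 0.1% parasitemia (final) in Albumax-supplemented RPMI 1640.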
# HCV inh – qHTS Assay for Inhibitors of Hepatitis C Virus (HCV); AID 651820, 2012; 340,000 compounds, 3.4% hits; Potency, µM (top dose mostly 41.8 µM), without a hit: at the top dose activity change, negative = inhibition, actives largely listed as inhibitors; Huh7.5.1 HCVcc-Cre infection, luciferase reporter, 44 h; note: % is set by controls: 0 for no effect and ±100 for the full control effect
#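 Luciferase read-out (15 sec integration) after a 15 min room-temperature substrate step quantifies HCVcc-Cre infection. Cells, 1,000 per well, had compound added 4 h post-plating, then virus at ~0.5 moi, and were cultured 44 h.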
# AMA1-RON2 inh – qHTS for Inhibitors of AMA1-RON; Towards Development of Antimalarial Drug Lead: Primary Screen | Plasmodium falciparum AMA1 (3D7) - RON2 peptide interaction | AlphaScreen AMA1-biotinylated RON2 peptide binding | Potency, µM (highest dose often 58.2 µM), inactives show top-dose activity change, negative = inhibition, hits mostly inhibitors | 360,000 compounds, 0.2% hits | AID 720542, 2013;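 note: 0% = vehicle wells and -100% = peptide control; nearly all actives have a fitted effect of over 45% in size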
#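 AMA1 (3D7) with his tag at 25 nM final met compounds first, then biotinylated RON2 peptide at 25 nM; detection used donor plus acceptor beads, 10 µg/mL apiece, read by AlphaScreen after 30 min at room temperature.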
# SARS PLP yeast – qHTS of Yeast-based Assay for SARS-CoV PLP | S. cerevisiae expressing SARS-CoV PLpro, growth rescue | Potency, µM (top dose mostly 32.9 µM), for inactives: at the top dose activity, positive = growth rescue, usual class: activators | 330,000 compounds, 0.19% hits; calls by dose curve; note: 0% is about no effect; nearly all actives have a fitted effect of over 55% in size
# Active calls of the source: *; ? = inconclusive; . = not tested or not shown; [ ] = remark or other dose. Unless noted, calls come from the whole dose curve; as a rule, active = well fitted curve in the direction sought with a large enough effect; inconclusive = small, poorly fitted or top-dose-only effect, or another doubt; inactive = no such curve, though single readings can be large; an effect the other way counts as inactive or inconclusive. Potency is the fitted concentration of half-maximal effect.
SMILES,Pf growth 96h,NS1 inh,Pf growth 48h,HCV inh,AMA1-RON2 inh,SARS PLP yeast
CCS(=O)(=O)N1CCC(C(=O)NCCC2=CCCCC2)CC1,?,-4.3%,?,21.8%,2.2%,0.9%
COC(=O)C1=C(c2ccc(-c3ccccc3)c(F)c2)C[C@@H]2CC[C@H]1N2C(=O)N1CCCC1,?,.,14.7µM*,2.82µM*,-20.3%,-1.0%
COC/C=C/C1=CC2=CC(=O)C(C)(OC(=O)c3cnc4ccccc4n3)C(=O)C2=CN1CCOC (centres undefined),.,.,.,10.3%,-0.1%,.
CCOC(=O)c1c(C)oc2c1c(C=NCC1CCCO1)c(O)c1ccccc12 (centres undefined),-6.0%,-49.2%,?,-8.3%,54.3%,-4.3%
O=C(c1ccc(Cn2c(=O)[nH]c3ccccc3c2=O)cc1)N1CCN(c2ccccn2)CC1,3.0%,-50.9%,?,-16.3%,-1.9%,-5.3%
O=C(CN1CCN(c2ccccn2)CC1)N1c2ccccc2CCc2ccccc21,?,-14.1%,14.7µM*,-22.4%,?,-9.4%
CC(CN1C(C)CCCC1C)OC(=O)c1ccc(F)cc1 (centres undefined),?,3.7%,2.5%,8.6%,-5.4%,-0.2%
CSc1nccc(NC(=O)c2cccc(Br)c2)n1,39.7%,-5.4%,-15.7%,10µM*,11.5%,1.5%
CC[C@H](C)C(C(=O)N1CCN(C(=O)OC(C)(C)C)CC1)n1cc(C(CC(C)C)NC(=O)OC(C)(C)C)nn1 (some centres undefined),2.33µM*,4.6%,?,11.2%,1.3%,-0.3%
CCCC1=Nc2cc(C(=O)N3CCCC3)ccc2Sc2ccc(C)cc21,5.6%,-39.2%,11.7µM*,-21.5%,-17.2%,19.3%
COc1cc(NC(=O)CN2C(=O)NC(C)(CCC(C)C)C2=O)cc(OC)c1 (centres undefined),?,-1.1%,-15.8%,-25.4%,-18.6%,2.1%
O=C(c1ccc(Cn2c(=O)[nH]c3ccccc3c2=O)cc1)N1CCN(c2ccccc2)CC1,3.29µM*,-14.1%,?,20.0%,6.6%,5.3%
O=C(c1cc(S(=O)(=O)N2CCOCC2)ccc1Cl)N1CCC(Cc2ccccc2)CC1,?,.,?,-18.1%[8.37 µM],-17.4%,-4.9%
CCOc1ccc(NS(=O)(=O)c2cc(C(=O)N(CC)CC(=O)NCc3cccs3)ccc2C)cc1,?,.,-18.6%,?,3.4%,-0.3%
O=C1C=C(c2ccccc2)C[C@@H](c2ccc(Cl)cc2)C1,?,.,2.62µM*,-4.3%,30.8%,4.7%
CCC(CCC(=O)Nc1nncs1)C(=O)O (centres undefined),23.9%,3.2%,.,.,.,-7.1%
CC1CCc2c(nc3nc[nH]n3c2=O)C1 (centres undefined),1.17µM*,6.3%,.,6.0%,3.1%,6.7%
CCOc1ccc(NS(=O)(=O)c2cccc(C(=O)N3CCN(C/C=C/c4ccccc4)CC3)c2)cc1,.,.,.,?,-26.5%,.
COc1ccc([C@H]2CC(=O)C=C(c3cccc(Br)c3)C2)cc1OC,.,.,.,?,?,-8.0%
O=C(CSc1ccc(Cl)cc1)NNC(=O)c1ccco1,14.7µM*,1.1%,14.9%,6.3%,105.9%,-2.0%
O=C(O)COc1nn(Cc2ccccc2)c2ccccc12,?,.,1.0%,.,.,.
CCCN1CCC(CCOc2ccccc2)(C(=O)OCC)CC1,?,9.4%,2.9%,-0.4%,-2.1%,2.6%
CC(C)C(c1nnnn1C1CCCCC1)N1CCCc2ccccc21 (centres undefined),-28.7%,6.8%,9.28µM*,7.4%,-9.1%,-24.7%

# Compound activity deposited in PubChem BioAssay by National Center for Advancing Translational Sciences (NCATS).
